In publication PMC4336329 (PLoS ONE, 2015):
In all, about 310,000 compounds went through this assay and about 14,000 (4.5%) showed an effect of 50% or more. Effects have a minus sign here. The sample as a whole holds a higher share of strong results than the screen did.

Each molecule was assayed against human ether-à-go-go-related gene (hERG) potassium channel (human, UniProt Q12809) (assay: primary screen, population patch clamp on CHO cells stably expressing hERG; higher = less effect of the substance).
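Further: peak tail current of the secondary pulse compared with the same well before compound.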

Chain of human ether-à-go-go-related gene (hERG) potassium channel (Q12809 whole entry, looked up): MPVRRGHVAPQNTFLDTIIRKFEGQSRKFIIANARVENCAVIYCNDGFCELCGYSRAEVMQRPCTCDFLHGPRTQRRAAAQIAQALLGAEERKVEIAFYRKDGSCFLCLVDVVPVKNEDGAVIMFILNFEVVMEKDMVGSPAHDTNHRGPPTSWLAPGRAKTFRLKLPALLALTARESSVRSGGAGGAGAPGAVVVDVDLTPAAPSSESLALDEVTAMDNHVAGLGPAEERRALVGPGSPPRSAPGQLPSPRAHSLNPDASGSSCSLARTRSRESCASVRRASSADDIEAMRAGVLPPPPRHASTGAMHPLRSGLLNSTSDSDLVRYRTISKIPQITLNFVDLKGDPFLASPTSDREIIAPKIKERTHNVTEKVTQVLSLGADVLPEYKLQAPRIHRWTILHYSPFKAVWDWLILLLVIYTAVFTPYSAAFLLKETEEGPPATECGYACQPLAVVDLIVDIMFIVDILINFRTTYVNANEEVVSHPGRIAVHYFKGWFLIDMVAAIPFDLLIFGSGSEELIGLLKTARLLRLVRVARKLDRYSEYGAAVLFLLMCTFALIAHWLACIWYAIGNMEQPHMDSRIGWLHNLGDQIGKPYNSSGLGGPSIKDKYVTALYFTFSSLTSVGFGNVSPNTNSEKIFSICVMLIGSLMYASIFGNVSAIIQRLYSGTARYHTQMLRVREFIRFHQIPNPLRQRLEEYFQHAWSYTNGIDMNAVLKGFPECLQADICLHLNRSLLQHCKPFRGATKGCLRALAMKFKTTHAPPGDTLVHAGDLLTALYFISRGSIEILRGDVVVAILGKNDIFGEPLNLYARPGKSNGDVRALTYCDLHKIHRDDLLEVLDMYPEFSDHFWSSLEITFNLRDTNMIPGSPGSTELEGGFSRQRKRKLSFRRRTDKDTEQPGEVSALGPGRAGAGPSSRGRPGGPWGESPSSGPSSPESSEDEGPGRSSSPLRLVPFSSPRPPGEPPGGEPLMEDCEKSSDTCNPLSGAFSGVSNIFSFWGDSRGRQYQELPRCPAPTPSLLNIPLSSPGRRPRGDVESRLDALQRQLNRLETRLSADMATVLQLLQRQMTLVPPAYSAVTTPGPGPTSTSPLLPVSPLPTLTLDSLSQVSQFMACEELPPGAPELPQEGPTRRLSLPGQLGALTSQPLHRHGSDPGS

SMILES | hERG current change (%, negative = inhibition) at 10uM [%]
Cl.O=C(CN1CCCC1)Nc1ccc2c(c1)CCC2 | -1.69
O=C(CSc1nc(=O)n(CCCN2CCOCC2)c2c1CCC2)Nc1ccc(F)cc1F | -41.8
CN1CCN(CC(=O)Nc2ccc(Cl)cc2Cl)CC1 | -69.4
COc1cc(NC(=O)COC(=O)Cn2cnc3c2c(=O)n(C)c(=O)n3C)cc(OC)c1 | 1.05
Cl.Clc1cccc(-c2ccc(CNCCCN3CCOCC3)o2)c1 | -58.3
COC(=O)C(C(=O)OC)=C(/C=C/C=C/N(C)C)N(C)C | 13.9
O=C(Nc1nc2ccccc2s1)C1CC(=O)N(c2ccccc2)C1 (centres unmarked) | -11.2
Cn1c(=O)c2c(SCC(=O)NCc3ccco3)nc(-c3ccccc3Cl)nc2n(C)c1=O | -1.4
CCOC(=O)c1sc(=NC(=O)CCSc2ccccc2)n(C)c1C | -11.8
CCC(C)CCN1C(Nc2ccccc2)=NC[C@@H]1C (some centres unmarked) | -4.88
CC(C)Sc1nc2c(cnn2-c2ccc(Cl)cc2)c(=O)[nH]1 | 26.2
Cc1cc(C)cc(-n2ncc3c2CCCC3NC(=O)CCN2Cc3ccccc3C2=O)c1 (centres unmarked) | -54.3
CCOC(=O)N1CCN(C(=O)c2oc(=O)c3ccccc3c2-c2ccc(C)cc2)CC1 | -31.4
CCc1ccc(OCC(=O)NNC(=O)c2cc(S(=O)(=O)N(C)C)ccc2N2CCCC2)cc1 | -23.4
COC(=O)C1CCN(C(=O)Cc2ccc(OC)c(OC)c2)CC1 | 0.292
CN(c1ccc(F)cc1)S(=O)(=O)c1ccc2[nH]cc(C(=O)O)c(=O)c2c1 | 13.8
CNc1nccc(-c2ccc(F)cc2)c1C#N | 6.25
O=C1CC(=O)N(c2ccccc2)C(=O)N1c1ccccc1 | 2.76
C=CCn1c(O)c(C=Nc2c(C)n(C)n(-c3ccccc3)c2=O)c(=O)[nH]c1=O | -81.6
O=C(Cc1ccccn1)c1ccc(Cl)cc1 | 17
OC1(c2ccc(F)cc2)CN(c2ccccc2)C2=[N+]1CCS2.[Br-] (centres unmarked) | -13.9
CN(CC#CCC(c1ccccc1)c1ccccc1)C(C)(C)C.Cl | -83.3
O=C(NC(=S)NCc1ccccc1)c1ccc2c(c1)OCO2 | -8.81
O=C(CCCC(=O)N(c1ccc2c(c1)OCCO2)C(C(=O)NC1CCCCC1)c1ccc(F)cc1)Nc1ccccn1 (centres unmarked) | 10

SMILES | hERG current change (%, negative = inhibition) at 10uM [%]
Cc1ccc2sc(N(CCCN(C)C)C(=O)c3ccc(S(=O)(=O)N(C)Cc4ccccc4)cc3)nc2c1C.Cl | -20
CCOc1ccc(N/C(SC)=C(/C#N)C(N)=O)cc1 | 4.98
O=C(COC(=O)/C=C/c1cccc(F)c1)Nc1ccc2[nH]c(=O)[nH]c2c1 | 9.96
CCOC(=O)N1CCC(NC(=O)CS(=O)Cc2nc(-c3ccc(C)cc3)oc2C)CC1 (centres unmarked) | -2.4
CC1CCCC(C)N1CC(O)COc1c(F)cc(Br)cc1F.Cl (centres unmarked) | -57.7
COc1ccc(C2CC(c3ccc(OC)c(OC)c3)=NN2C(=O)c2ccccc2)cc1 (centres unmarked) | 9.33
CCOc1ccccc1NC(=O)CSc1nnnn1Cc1ccccc1 | -40.5
COc1ccccc1N1CCN(C(=O)CCc2ccccc2)CC1 | -11.4
COc1ccccc1NCc1ccc([N+](=O)[O-])s1 | -47.7
CCOc1ccccc1CN1CCN(Cc2cn(C)nc2-c2ccccc2)CC1CCO (centres unmarked) | -65.6
CC(NC(=O)CCNS(=O)(=O)c1cccc2nsnc12)c1ccccc1 (centres unmarked) | -8.74
COc1cccc(C(=O)c2c[nH]c(C(=O)NCCCN(C)C)c2)c1 | -4.75
COC(=O)C1=C(c2ccc(F)cc2OCc2ccccc2)C[C@@H]2CC[C@H]1N2C(=O)N1CCCCC1 | -9.9
CC(C)Oc1ccc(CNC2CCOC(C)(C)C2)cc1 (centres unmarked) | 18
CC(=O)c1cc(F)c(N2CCN(C(=O)Cc3ccccc3)CC2)cc1C | -11.5
Cc1nnc(SCCn2c(N3CCCC(C)C3)nc3c2c(=O)n(C)c(=O)n3C)s1 (centres unmarked) | -5.21
COc1ccc(CN(C(=S)Nc2ccccc2)C2CC(=O)N(c3ccc(F)cc3)C2=O)cc1 (centres unmarked) | 26.5
CCN(CC(=O)NCc1ccco1)S(=O)(=O)c1ccc(F)cc1 | 5.61
O=C(NCCS(=O)(=O)N1CCN(c2cccc(Cl)c2)CC1)C1CCCC1 | -79
CCOC(=O)C1(CCc2ccccc2)CCN(Cc2cccc3nccnc23)CC1 | -60.5
Cc1c(C)c(C)c2[nH]c(=S)[nH]c2c1C | 24.9
Cc1cccc(-n2nc([N+](=O)[O-])c(=NC3CCN(Cc4ccccc4)CC3)n2O)c1 | -66.8
O=C(CN1CCCCCCC1)N/N=C/c1ccc(F)c(F)c1 | -33.7
